Measured values published in ChEMBL document CHEMBL1157539, “Thousands of chemical starting points for antimalarial lead identification” (Nature, 2010).

What was measured:
Format in all cases: functional
Plasmodium falciparum [1] = assay: GSK_TCMDC: Inhibition of Plasmodium falciparum 3D7 in whole red blood cells, using parasite LDH activity as an index of growth. Test compounds present at 2uM
Plasmodium falciparum [2] = assay: GSK_TCMDC: Inhibition of Plasmodium falciparum Dd2 in whole red blood cells, using parasite LDH activity as an index of growth. Test compounds present at 2uM
HepG2 = assay: GSK_TCMDC: Percent inhibition of human HepG2 cell line. Test compounds present at 10uM.

Row | Structure (SMILES) | Inhibition (Plasmodium falciparum [1]) [%] | Inhibition (Plasmodium falciparum [2]) [%] | Inhibition (HepG2) [%]
1 | CNC(=O)c1ccccc1Nc1nc(Nc2cccnc2)ncc1C.Cl | 93 | 90 | 17
2 | FC(F)(F)c1cccc(C=NNc2nc3ccccc3[nH]2)c1 | 100 | 99 | 1
3 | CCOc1cc(C(=O)NC2CCN(Cc3ccccc3)C2)ccc1-c1nc2cc(Cl)ccc2[nH]1 (centres undefined) | 98 | 60 | 7
4 | CC(=O)Nc1cc(C(=O)Nc2ccc(C3=NCCN3)cc2)ccc1C(=O)Nc1ccc(C2=NCCN2)cc1.Cl | 96 | 92 | 12
5 | O=C(Nc1ccc2c(c1)CCC2)c1cccc(N2CCN(c3ccncc3)CC2)c1.O=C(O)C(F)(F)F | 92 | 22 | 35
6 | Cc1cc(C(F)(F)F)n2nc(C(=O)N(Cc3cncn3Cc3cccc(F)c3)CC3CC3)cc2n1 | 100 | 92 | 0
7 | COc1cc(Cc2cnc(N)nc2N)cc(OC)c1OCCNC(=O)[C@@H](N)CCC(=O)O.Cl | 96 | 0 | 0
8 | COc1ccc(Nc2nc(C)cc(NCc3ccc(-c4c(C)noc4C)cc3)n2)cc1 | 99 | 50 | 48
9 | Cc1ccc(C)c(S(=O)(=O)NCC2CCN(Cc3ccc(O)cc3)CC2)c1.O=C(O)C(F)(F)F | 87 | 57 | 16
10 | CCNc1cc(C(=O)N[C@@H](Cc2ccccc2)[C@H](O)CNC2(C)CCCCC2)cc(N2CCCCS2(=O)=O)c1.Cl | 100 | 98 | 13
11 | COc1cc(F)c2ncc(Cl)c(CCN3CCC(NCc4ccc5c(c4)NC(=O)CO5)CC3)c2c1.Cl | 95 | 79 | 32
12 | CNC(=N)c1ccc(NC(=O)Nc2ccc(C(=N)NC)cc2)cc1.Cl | 84 | 71 | 0
13 | Cc1onc(-c2c(F)cccc2Cl)c1C(=O)Nc1ccccc1I | 99 | 52 | 0
14 | CCN(CC)CCNc1c2ccc(Cl)cc2nc2ccc(OC)nc12.Cl | 100 | 99 | 20
15 | CC(C)CCNC(=N)Nc1ccc(OCCCCCOc2ccc(NC(=N)NCCC(C)C)cc2)cc1 | 85 | 67 | 14
16 | CC1(C)NC(N)=NC(=N)N1OCc1cccc(Cl)c1Cl.Cl | 92 | 75 | 68
17 | O=C(/C=C/c1ccc(Cl)c(Cl)c1)NCCCCCN1CCC(NC(=O)c2ccc(F)cc2)CC1 | 100 | 13 | 14
18 | CN(Cc1ccc(C#N)cc1)C1CCN(c2cc(NC(=O)c3cccc(F)c3)ccn2)CC1.O=C(O)C(F)(F)F | 83 | 0 | 9
19 | Cc1cc(NCCc2ccccc2)nc(NC(=N)Nc2cccc(F)c2)n1 | 91 | 0 | 0
20 | O=C(Nc1ccc(C(F)(F)F)cc1)c1ccc(S(=O)(=O)NC2CCN(Cc3ccccc3)C2)cc1.O=C(O)C(F)(F)F (centres undefined) | 100 | 5 | 42
21 | COc1ccccc1NC(=O)c1cc(C(=O)c2cc(Cl)ccc2O)cn(-c2ccccc2OC)c1=O | 92 | 31 | 9

Row | Structure (SMILES) | Inhibition (Plasmodium falciparum [1]) [%] | Inhibition (Plasmodium falciparum [2]) [%] | Inhibition (HepG2) [%]
22 | O=C(/C=C/c1ccc(Cl)c(Cl)c1)NCCCCCCN1CCCN(C(=O)Nc2cccc(Cl)c2)CC1 | 94 | 2 | 26
23 | Cl.O=c1ccc2ncc(Cl)c3c2n1CC3CN1CCC(NCc2cc3c(cn2)OCCO3)CC1 (centres undefined) | 96 | 29 | 27
24 | CC(=O)Nc1cccc(CNCc2ccc(-c3cnc(N4CCCC(c5ccccc5)C4)nc3)cc2)c1.O=CO (centres undefined) | 84 | 22 | 16
25 | CC(C)(C)SCC(O)Cn1c2ccc(Br)cc2c2cc(Br)ccc21 (centres undefined) | 87 | 79 | 4
26 | CN1CCC(c2nc(N)no2)C1.O=C(O)C(=O)O (centres undefined) | 95 | 2 | 15
27 | Cc1ccc(C)c(S(=O)(=O)Nc2ccc(Br)cc2C(=O)Nc2cccc(C(F)(F)F)c2)c1 | 81 | 98 | 56
28 | CC(=O)c1nccc(C)c1N | 92 | 0 | 10
29 | O=C(NCCNc1ccnc2cc(Cl)ccc12)c1ccccc1F | 99 | 98 | 30
30 | COc1ccc(CC(Cc2ccc(OC)cc2)NCC(O)c2cccc(Cl)c2)cc1 (centres undefined) | 100 | 98 | 11
31 | CCOc1cc(CC)ccc1C1CCN(CCN2CCC(CNC(=O)c3ccc(-c4ccc(C#N)cc4)cc3)CC2)CC1 | 89 | 100 | 53
32 | CCC(C)(C)c1ccc(OCC(O)CN2CCCCC2)c(C(C)(C)CC)c1 (centres undefined) | 91 | 26 | 14
33 | O=C1Nc2cccc3c2C1(CCCCN1CCC(c2c(-c4ccccc4)[nH]c4ccccc24)CC1)CCC3 (centres undefined) | 84 | 33 | 18
34 | Cc1n[nH]c2ccc(-c3cc(OC[C@@H](N)Cc4ccccc4)cnc3-c3ccccc3OCc3cccc(F)c3)cc12.O=C(O)C(F)(F)F | 91 | 91 | 55
35 | COC(=O)c1ccc(OCC(O)CO)cc1O (centres undefined) | 100 | 23 | 4
36 | CCOc1cc(CC)ccc1C1CCN(CCCCNC(=O)c2ccc(NC(=O)c3ccc(C#N)cc3)cc2)CC1 | 91 | 50 | 55
37 | CC(C)(C)CCN1CCC(CNC(=O)c2cc(-c3cccc(C(F)(F)F)c3)cs2)C1.O=C(O)C(F)(F)F (centres undefined) | 93 | 13 | 47
38 | Nc1cc(-c2ccc(-c3cccs3)s2)nc2ccccc12 | 100 | 50 | 32
39 | CCOc1c(Cl)cc(Cl)cc1CNCCCNc1nc2ccccc2[nH]1.Cl | 94 | 1 | 18
40 | O=C(c1c(-c2[nH]c3ccccc3c2C(=O)C(F)(F)F)[nH]c2ccccc12)C(F)(F)F | 97 | 99 | 18
41 | C=C(C)C1CC=C(CN2CCC(N3CCc4cc(NC(=O)c5cc(C)on5)ccc43)C2)CC1 (centres undefined) | 90 | 95 | 26
42 | Br.CCC(C)c1cccc(C(C)CC)c1OCCCON1C(N)=NC(N)=NC1(C)C (centres undefined) | 91 | 98 | 51

Row | Structure (SMILES) | Inhibition (Plasmodium falciparum [1]) [%] | Inhibition (Plasmodium falciparum [2]) [%] | Inhibition (HepG2) [%]
43 | CNc1ccc(CNCc2cccc(-c3ccc(-c4nc5cc(C(F)(F)F)ccc5[nH]4)cc3)c2)cc1.O=C(O)C(F)(F)F | 100 | 100 | 21
44 | CC(C)(C)c1ccc(NC(=O)c2cccc(CN3CCCN(Cc4ccc(F)cc4)CC3)c2)cc1.O=C(O)C(F)(F)F | 88 | 2 | 35
45 | Cc1noc(=O)c2ccc(NC(=O)C(O)(CSc3ccccc3)CC(C)C)cc12 (centres undefined) | 99 | 89 | 0
46 | COc1cc(NC(=O)Nc2cc(C)nc3ccccc23)cc(OC)c1 | 100 | 57 | 5
47 | CC(=O)Nc1ccc(NC(=O)c2cc(-c3ccc(C)cc3O)n[nH]2)cc1 | 100 | 78 | 0
48 | COc1ccc(-c2cccc(NC(=O)c3ccc(F)cc3)c2)cc1CN1CCCN(C)CC1.O=C(O)C(F)(F)F | 100 | 35 | 26
49 | COc1ccc(Nc2ccnc3cc4ccccc4cc23)cc1.Cl | 100 | 73 | 32
50 | CN(C)c1ccc(-c2ccc(C(=O)NC3CCN(Cc4ccc5c(c4)OCCO5)CC3)s2)cc1.O=C(O)C(F)(F)F | 100 | 73 | 36
51 | CC(CO)(CO)NCc1cc2c3ccccc3c(CNC(C)(CO)CO)cc2c2ccccc12.CS(=O)(=O)O | 96 | 98 | 40
52 | COc1ccc(-c2nc(NC(=O)Cc3coc4cc(OC)ccc34)sc2C)cc1 | 100 | 77 | 9
53 | CS(=O)(=O)c1ccc(-n2nc(C(F)(F)F)cc2-c2ccc(C=NOCC(=O)O)o2)cc1 | 87 | 0 | 0
54 | CN1CCCC(CN2CCN(Cc3ccc(-c4ccc(-c5nc6ccccc6[nH]5)cc4)cc3)CC2)C1.O=C(O)C(F)(F)F (centres undefined) | 100 | 100 | 69
55 | Cc1cnc(NCC2CCCCC2)nc1N[C@@H](CO)C(=O)Nc1ccccc1.O=C(O)C(F)(F)F | 83 | 56 | 0
56 | CC(C)CC(=O)N1CCNC[C@@H]1C(=O)NCCSCc1c(F)cccc1Cl.O=C(O)C(F)(F)F | 86 | 3 | 1
57 | Cl.O=C(Nc1ccc(NC2=NCCN2)cc1)c1ccc(C(=O)Nc2ccc(NC3=NCCN3)cc2)cc1 | 91 | 86 | 15
58 | O=C(Nc1ccc(Oc2cccnc2)cc1)C1CCN(Cc2cc(Cl)ccc2O)CC1 | 83 | 1 | 37
59 | Cc1noc(-c2ccccc2)c1NC(=O)N1CCN(CCCCCCNC(=O)/C=C/c2ccc(Cl)c(Cl)c2)CC1 | 95 | 1 | 6
60 | CCCCC(=O)N(CCOC)Cc1ccc(-c2ccc(CNCCC)cn2)cc1.O=C(O)C(F)(F)F | 99 | 68 | 30
61 | COc1cc(Nc2nccc(-c3c(-c4cccc(NC(=O)c5c(F)cccc5F)c4)nn4ncccc34)n2)cc(OC)c1OC | 98 | 97 | 96
62 | CS(=O)(=O)c1ccc(CNCc2ccc(-c3cccc(-c4nc5cc(F)ccc5[nH]4)c3)cc2)cc1.O=C(O)C(F)(F)F | 100 | 74 | 33
63 | COc1ccccc1N1CCN(CCCCNC(=O)c2ccc(NC(=O)c3cc(Cl)cc(Cl)c3)cc2)CC1 | 100 | 75 | 9
